The values that follow come from PubChem BioAssay.

Assay [1] relates to Plasmodium falciparum Sir2 (PF13_0152, Sir2A). Put plainly: Plasmodium falciparum Sir2A binding compounds – biochemical, small-molecule microarray, 635 nm fluorescence, primary screen (AID 1098).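 Further: score merges spot fluorescence intensity with its signal-to-noise ratio.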 As to conditions: fluorescence 635 nm, higher = more signal.
The nature of assay [2]: probe aDKK1 binding to arrayed compounds – biochemical, biotinylated probe, 635/667 nm fluorescence, primary screen (AID 1099).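 Further: score merges 667nm spot fluorescence with signal to noise across triplicate slides; reference of the scale not given here.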 As to conditions: small-molecule microarray, higher = more signal.
The nature of assay [3]: probe aCHRDL2 binding to arrayed compounds – biochemical, biotinylated probe, 635/667 nm fluorescence, primary screen (AID 1100). As to conditions: small-molecule microarray, higher = more signal.
A short description of assay [4]: change in splice reporter luminescence, either direction, cell-based, HEK293, spliceosome inhibition project, primary screen (AID 1101).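 Further: HEK293 cells carrying a splicing-competent luciferase reporter gene; test concentration not given here.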 As to conditions: HEK293 splicing luciferase reporter, 24 h, higher = more signal, called active from +8 up or from −8 down. A general note: Reporter assays use an easily measured gene product as a stand-in for the process of interest.

In assay [5] the target is Fibroblast growth factor 10 (Homo sapiens) (UniProt O15520). Kind of assay: compounds binding fibroblast growth factor 10 – biochemical, small-molecule microarray, 635 nm fluorescence, primary screen (AID 1102). To be noted: FGF10 binding, fluorescence 635 nm, higher = more signal.
Assay [6] relates to glycogen synthase kinase-3 (GSK3A per assay name; protocol says GSK3B). Put plainly: compounds binding glycogen synthase kinase-3 – biochemical, small-molecule microarray, 635 nm fluorescence, GSK3A, primary screen (AID 1103). Further: the record names both GSK3A and GSK3B. To be noted: fluorescence 635 nm, higher = more signal.
Assay [7] deals with Epidermal growth factor receptor (Homo sapiens) (UniProt P00533). Kind of assay: compounds binding epidermal growth factor receptor – biochemical, small-molecule microarray, 635 nm fluorescence, primary screen (AID 1104).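 Further: score merges 667 nm emission intensity with spot signal to noise over triplicate slides.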 As to conditions: EGFR binding, higher = more signal.
The target in assay [8] is Follistatin-related protein 3 (Homo sapiens) (UniProt O95633). Kind of assay: compounds binding follistatin-related protein 3 – biochemical, small-molecule microarray, 635 nm fluorescence, primary screen (AID 1105).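 Further: score merges emission near 667 nm and signal to noise per printed spot across three slides.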 To be noted: FSTL3 binding, higher = more signal.
Assay [9] addresses Dickkopf-related protein 1 (Homo sapiens) (UniProt O94907). Put plainly: small molecules binding DKK1 protein – biochemical, small-molecule microarray, 635 nm fluorescence scan, primary screen (AID 1106).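 Further: score merges emission near 667 nm with signal to noise over three replicate slides.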 As to conditions: higher = more signal.
The test system of assay [10] is Inhibin beta A chain (activin A). Put plainly: small molecules binding activin A – biochemical, small-molecule microarray, 635 nm fluorescence scan, primary screen (AID 1107).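 Further: mouse activin A protein probed at 4.33 µg/mL on printed slides; score merges bound-protein fluorescence near 667 nm with spot signal-to-noise.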 To be noted: INHBA, higher = more signal.

Active and inactive are the calls of the source.

Chain of Dickkopf-related protein 1 (Homo sapiens) (O94907 whole entry, looked up): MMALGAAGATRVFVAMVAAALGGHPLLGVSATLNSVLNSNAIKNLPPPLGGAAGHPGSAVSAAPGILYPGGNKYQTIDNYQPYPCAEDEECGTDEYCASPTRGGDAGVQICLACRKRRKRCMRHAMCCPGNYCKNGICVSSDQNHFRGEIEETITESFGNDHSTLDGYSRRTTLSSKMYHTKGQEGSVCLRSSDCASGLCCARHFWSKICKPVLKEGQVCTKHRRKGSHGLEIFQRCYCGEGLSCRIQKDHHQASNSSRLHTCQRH
Chain of Follistatin-related protein 3 (Homo sapiens) (O95633 whole entry, looked up): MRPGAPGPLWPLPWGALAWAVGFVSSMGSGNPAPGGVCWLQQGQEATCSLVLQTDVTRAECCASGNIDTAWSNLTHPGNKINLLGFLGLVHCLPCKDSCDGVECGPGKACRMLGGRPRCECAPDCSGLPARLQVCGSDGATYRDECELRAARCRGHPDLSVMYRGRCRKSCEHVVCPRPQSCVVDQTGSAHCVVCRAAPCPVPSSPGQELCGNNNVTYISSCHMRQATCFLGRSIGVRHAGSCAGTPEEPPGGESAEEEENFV
Chain of Fibroblast growth factor 10 (Homo sapiens) (O15520 whole entry, looked up): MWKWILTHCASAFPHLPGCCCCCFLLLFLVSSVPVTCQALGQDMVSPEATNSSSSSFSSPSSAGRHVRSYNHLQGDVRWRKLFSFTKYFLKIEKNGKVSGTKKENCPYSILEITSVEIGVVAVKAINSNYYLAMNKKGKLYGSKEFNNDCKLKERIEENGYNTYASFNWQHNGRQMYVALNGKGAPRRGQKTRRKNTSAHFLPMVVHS
Chain of Epidermal growth factor receptor (Homo sapiens) (P00533 whole entry, looked up): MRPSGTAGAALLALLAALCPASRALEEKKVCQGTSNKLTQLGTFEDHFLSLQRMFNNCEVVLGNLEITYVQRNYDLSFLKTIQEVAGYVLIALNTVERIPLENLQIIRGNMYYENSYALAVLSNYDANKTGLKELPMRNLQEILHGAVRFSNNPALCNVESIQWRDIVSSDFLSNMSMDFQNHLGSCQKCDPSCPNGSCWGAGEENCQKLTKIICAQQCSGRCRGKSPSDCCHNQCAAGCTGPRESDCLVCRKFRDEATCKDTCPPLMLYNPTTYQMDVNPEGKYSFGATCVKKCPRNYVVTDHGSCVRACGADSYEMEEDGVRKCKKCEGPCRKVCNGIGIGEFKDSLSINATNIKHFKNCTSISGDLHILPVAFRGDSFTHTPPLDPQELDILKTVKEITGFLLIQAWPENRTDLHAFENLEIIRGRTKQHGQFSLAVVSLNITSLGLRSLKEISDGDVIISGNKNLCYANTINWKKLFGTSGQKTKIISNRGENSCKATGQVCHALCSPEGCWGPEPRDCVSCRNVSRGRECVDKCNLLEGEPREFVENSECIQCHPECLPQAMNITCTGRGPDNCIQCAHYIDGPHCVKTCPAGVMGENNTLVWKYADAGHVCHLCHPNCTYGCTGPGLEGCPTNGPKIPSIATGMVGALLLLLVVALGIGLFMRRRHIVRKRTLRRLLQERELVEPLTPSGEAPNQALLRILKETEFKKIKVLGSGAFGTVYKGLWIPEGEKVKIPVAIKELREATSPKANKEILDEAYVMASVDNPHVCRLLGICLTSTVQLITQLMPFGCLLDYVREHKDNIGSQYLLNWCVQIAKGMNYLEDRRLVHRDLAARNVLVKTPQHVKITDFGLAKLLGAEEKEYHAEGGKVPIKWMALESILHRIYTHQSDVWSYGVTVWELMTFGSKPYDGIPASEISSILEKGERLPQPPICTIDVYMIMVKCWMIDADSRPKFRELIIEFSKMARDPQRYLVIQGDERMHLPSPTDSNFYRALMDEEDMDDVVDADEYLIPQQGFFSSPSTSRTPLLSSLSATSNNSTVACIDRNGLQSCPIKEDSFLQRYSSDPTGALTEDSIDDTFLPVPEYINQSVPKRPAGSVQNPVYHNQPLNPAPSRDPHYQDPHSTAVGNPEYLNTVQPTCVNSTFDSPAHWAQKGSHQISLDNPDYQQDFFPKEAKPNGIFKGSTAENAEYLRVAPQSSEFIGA

`C[C@@H]1ON(c2ccc(C(=O)OC(C)(C)C)cc2)[C@H](c2ccc(Br)cc2)[C@H]1C(=O)N1C(=O)OC[C@H]1Cc1ccccc1`: the composite z-score was 0.992 in assay [1]; -0.0749 in [2]; -0.17 in [3]; 1.17 in assay [5]; 1.31 in [6]; 0.701 in assay [7]. For the same molecule, the values for the composite z-score in [8], in assay [9] and in assay [10] were 1.21, 1.11 and -0.109, respectively. Besides, the z-score in assay [4] is -0.65 (inactive).

As for `COC(=O)[C@H](Cc1ccccc1)N1CC(/C=C/C2CC2)=C[C@@H]1[C@@H](O)Cc1ccccc1`, the composite z-score is 1.01 in assay [1]; 0.0175 in [2]; -0.276 in [3]; 1.47 in [5]; 0.837 in [6]; 0.688 in assay [7]. The composite z-score in assay [8] was found to be 1.4; in [9] it was 1.2; in [10], 0.142. Further, the z-score in assay [4] was 3.96 (inactive).

For `COC(=O)[C@@]1(Cc2ccc(OC)cc2)[C@H]2c3cc(C(=O)N(C)C)n(Cc4nc5ccccc5[nH]4)c3C[C@H]2CN1C(=O)c1ccccc1`, the composite z-score in [1] amounted to 0.432; in assay [2] it was 0.956; in [3], 0.958; in [5] it was 1.09; in [6], 1.23; in assay [7], 0.0916. Moreover, the values for the composite z-score in assay [8], in [9] and in [10] were 1.35, -0.463 and 0.777, respectively. In [4], the z-score was -1.21 (inactive).

As for `COc1ccc(C#Cc2ccc3c(c2)[C@]2(C(=O)N3)[C@H](C(=O)N3CCc4cc(OC)c(OC)cc4C3)[C@H]3C(=O)O[C@H](c4ccccc4)[C@H](c4ccccc4)N3[C@@H]2c2ccc(O)cc2)cc1`, the composite z-score in [1] is 0.822; in assay [2], -0.29; in [3], -0.178; in assay [5], 0.851; in assay [6] it was 1.29; in assay [7], 0.537. Also, the composite z-score in assay [8] was 0.957; in assay [9] it was 0.513; in assay [10], -0.214. In addition, the z-score in assay [4] is -0.00287 (inactive).

For `CC(C)(C)OC(=O)CC[C@]1(C(=O)NCCN2CCOCC2)N=C(c2ccc(OCCCO)cc2)O[C@H]1c1ccccc1N=[N+]=[N-]`, the composite z-score in assay [1] was 1.63; in assay [2], 0.99; in assay [3] it was 1.12; in assay [5], 0.177; in assay [6] it was 1.17; in [7] it was 0.303. Further, the composite z-score is 0.361 in [8], -0.235 in assay [9] and 1.24 in [10]. The z-score in assay [4] was -1.03 (inactive).

Consider `CO[C@H]1O[C@H](CO)[C@@H](OC(=O)Nc2ccccc2-c2ccccc2)[C@H](OC(=O)Nc2ccc3c(c2)OCO3)[C@@H]1OC(=O)Nc1ccc2c(c1)OCO2`, for which the composite z-score in assay [1] was determined as 1.32; in assay [2], 0.198; in assay [3] it was 0.679; in assay [5] it was 1.05; in [6] it was 1.34; in assay [7], 0.0757. In addition, the values for the composite z-score in assay [8], in assay [9] and in assay [10] were 1.44, 0.279 and 0.691, respectively. In assay [4], the z-score was -1.14 (inactive).

Take `C=CCC(OC(C)=O)[C@@H]1[C@@H](N(Cc2cc3ccccc3o2)C(=O)Cc2ccc(F)cc2)c2cc(OCCCO)ccc2N1C(=O)c1ccc2ccccc2n1` (stereo not given in full): the composite z-score is -0.278 in assay [1]; -0.106 in assay [2]; 0.394 in assay [3]; -0.0436 in [5]; -0.497 in assay [6]; 0.112 in assay [7]. In addition, the composite z-score in assay [8] was -0.255; in [9] it was 0.0645; in assay [10] it was 1.2. In addition, the z-score in assay [4] was -0.509 (inactive).

Turning to `CC(C)N1CC=CC23O[C@@H]4C=CCOC(=O)[C@@H]4[C@H]2C(=O)N(C(C)CO)[C@@H]3C1=O` (stereo not given in full), the composite z-score is 0.776 in assay [1]; -0.162 in assay [2]; 0.559 in [3]; -0.724 in assay [5]; -1.99 in assay [6]; -1.29 in assay [7]. Besides, the composite z-score is -0.93 in assay [8], -1.21 in [9] and -0.116 in [10]. Also, in assay [4], the z-score was 0.408 (inactive).

As for `CC=CC(O)C1C=CC2C(=O)N(C)C(=O)C2N1N1CCCCC1` (stereo not given), the composite z-score in [1] amounted to 1.11; in [2], 0.123; in [3], 0.452; in assay [5], 0.888; in [6], 1.23; in assay [7], 0.519. For the same molecule, the values for the composite z-score in assay [8], in assay [9] and in assay [10] were 1.26, 0.22 and 0.898, respectively. The z-score in [4] is 0.661 (inactive).

With `O=C1NC(=O)C2C1C=CC(C(O)c1ccc3c(c1)OCO3)N2Nc1ccccn1` (stereo not given), the composite z-score was found to be 0.165 in assay [1]; 0.301 in assay [2]; 0.555 in assay [3]; 0.212 in assay [5]; 0.0668 in assay [6]; 0.722 in assay [7]. The composite z-score turned out to be 1.39 in assay [8], 0.388 in assay [9] and 1.64 in [10]. The z-score in assay [4] was -0.653 (inactive).

In the case of `Cc1ccc(S[C@]2(C(=O)O)CC(=O)N(Cc3ccccc3Cl)[C@@H]2c2ccc(CO)cc2)cc1`, the composite z-score in assay [1] is -0.189; in [2], 0.505; in [3], 0.938; in [5], -0.165; in assay [6], -0.851; in [7], -0.84. Besides, the figures for the composite z-score in assay [8], in assay [9] and in assay [10] were -1.1, -0.817 and 0.387, respectively. Further, the z-score in [4] was 1.39 (inactive).

Turning to `CCOC(=O)C1=CC[C@@H](c2ccccc2C(F)(F)F)N(S(=O)(=O)c2ccc(C)cc2)C1`, the composite z-score in assay [1] came out at 1.23; in [2], 1.27; in [3], 1.18; in [5] it was 1.18; in assay [6], 0.914; in assay [7], 0.29. Besides, the composite z-score is 1.12 in assay [8], -0.144 in assay [9] and 0.685 in assay [10]. Besides, the z-score in assay [4] was -2.27 (inactive).

On to `C=C(C(=O)CC[C@H](OC(=O)c1cccnc1)c1cccc(OCCO)c1)C(C)C`, for which the composite z-score was 1.24 in assay [1]; -0.061 in [2]; 0.125 in [3]; -0.64 in assay [5]; -0.418 in assay [6]; -0.792 in [7]. Further, the composite z-score is -1.05 in assay [8], -0.878 in assay [9] and 1.16 in assay [10]. The z-score in [4] was 1.76 (inactive).

For the molecule `O=C1C[C@@](C(=O)NCC(F)(F)F)(c2ccc([N+](=O)[O-])cc2)[C@@H](c2ccc(CO)cc2)N1C1CCCCC1`, the composite z-score in assay [1] is 1.65; in [2], 0.74; in [3], 0.843; in assay [5] it was 0.86; in [6], 1.31; in assay [7], 0.308. For the same molecule, the composite z-score came to 1.03 in [8], 0.172 in assay [9] and 0.563 in assay [10]. Moreover, the z-score in assay [4] was -0.684 (inactive).

For `C=CCN1C(=O)[C@@]2(CCC(=O)OC(C)(C)C)N=C(c3ccc(OCCCO)cc3)O[C@H]2c2ccccc21`, the composite z-score in assay [1] came to 1.25; in assay [2], 0.549; in [3] it was 1; in assay [5], 0.0195; in assay [6], 1.13; in assay [7], 0.217. Besides, the composite z-score was found to be 0.792 in [8], 0.116 in assay [9] and 1.4 in [10]. Moreover, the z-score in [4] is 0.0157 (inactive).

In the case of `C=CC1c2cc(O)c(OC)cc2CCN1Cc1sc2ccccc2c1Cl` (stereo not given), the composite z-score is 1.29 in [1]; 0.284 in assay [2]; 1.25 in [3]; 0.504 in assay [5]; 0.112 in assay [6]; -0.163 in [7]. The composite z-score in assay [8] is 0.847; in [9], 0.153; in assay [10], 1.55. For the same molecule, the z-score in assay [4] is -1.4 (inactive).
